From PubChem BioAssay (NCI)
Where “and” joins values, the source holds several entries; their conditions need not be identical. Identical values can stand only once. The panel holds about 83,000 compounds, 20% with a hit somewhere; the sample as a whole holds those more often.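 In brief: 96-well plates, 48 h treatment, single concentration, percent growth endpoint.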 Calls of active or inactive are those of the source. How the source made its calls: active means growth percent below 10; inactive means the rest.

How the values were obtained:
Experiment in all cases: NCI-60 one-dose screen, 48 h (100 = growth as untreated, 0 = no growth, -100 = all killed)
Conditions in all cases: 10 µM unless noted
[1] = tested on: NCI-H23 lung
[2] = tested on: NCI-H226 lung
[3] = tested on: NCI-H322M lung
[4] = tested on: NCI-H460 lung
[5] = tested on: HOP-92 NSCLC
[6] = tested on: NCI-H522 lung
[7] = tested on: A549/ATCC NSCLC
[8] = tested on: 786-0 renal
[9] = tested on: COLO 205 colon
[10] = tested on: DU-145 prostate
[11] = tested on: K-562 leukemia
[12] = tested on: MALME-3M melanoma
[13] = tested on: MDA-MB-231 breast
[14] = tested on: RXF 393 renal
[15] = tested on: SF-268 CNS
[16] = tested on: SF-295 CNS
[17] = tested on: SF-539 CNS
[18] = tested on: UACC-257 melanoma
[19] = tested on: M14 melanoma
[20] = tested on: HOP-62 NSCLC

Row | SMILES | growth [1] | growth [2] | growth [3] | growth [4] | growth [5] | growth [6] | growth [7] | growth [8] | growth [9] | growth [10] | growth [11] | growth [12] | growth [13] | growth [14] | growth [15] | growth [16] | growth [17] | growth [18] | growth [19] | growth [20]
1 | CCC/C(=N/NC(N)=O)c1ccco1 | 99.1% (inactive) | 96.1% (inactive) | 96.5% (inactive) | 104% (inactive) | 82.7% (inactive) | 76.3% (inactive) | 93.4% (inactive) | 89.7% (inactive) | 107% (inactive) | 109% (inactive) | 104% (inactive) | 83.8% (inactive) | 100% (inactive) | 105% (inactive) | 102% (inactive) | 98.4% (inactive) | 93% (inactive) | 98.6% (inactive) | 97.6% (inactive) | –
2 | Cc1cc(O)c(C(C)C)cc1N=O | 95.4% (inactive) and 111% (inactive) | 99.6% (inactive) and 108% (inactive) | 115% (inactive) and 104% (inactive) | 115% (inactive) | 79.7% (inactive) | 93.8% (inactive) and 74.7% (inactive) | 106% (inactive) and 99.9% (inactive) | 98.6% (inactive) and 103% (inactive) | 106% (inactive) and 112% (inactive) | 108% (inactive) and 104% (inactive) | 99.6% (inactive) | 113% (inactive) and 108% (inactive) | 83.3% (inactive) and 100% (inactive) | 112% (inactive) and 113% (inactive) | 99.7% (inactive) and 96.1% (inactive) | 98.8% (inactive) and 121% (inactive) | 98.7% (inactive) and 101% (inactive) | 103% (inactive) and 97.1% (inactive) | 104% (inactive) | –
3 | CCCC(=O)Oc1ccc2ccccc2c1 | 98.7% (inactive) | 103% (inactive) | 109% (inactive) | 98% (inactive) | – | 96.8% (inactive) | 97.3% (inactive) | 101% (inactive) | 99.2% (inactive) | 111% (inactive) | 95.7% (inactive) | 111% (inactive) | 95.8% (inactive) | 112% (inactive) | 105% (inactive) | 96.7% (inactive) | 98.3% (inactive) | 90.8% (inactive) | 97.5% (inactive) | 89.9% (inactive)
4 | CN(C)c1ccc(C(=N)c2ccc(N(C)C)cc2)cc1 | 56.4% (inactive) and 41.9% (inactive) | 74.5% (inactive) and 47.3% (inactive) | 58.1% (inactive) and 60.9% (inactive) | 9.11% (active) and 15.7% (inactive) | 32.5% (inactive) and 27.5% (inactive) | -23.9% (active) and 17.8% (inactive) | 32% (inactive) and 24.2% (inactive) | 47.4% (inactive) and 40.2% (inactive) | 17.5% (inactive) and 13.2% (inactive) | 42.3% (inactive) and 56.5% (inactive) | 12.8% (inactive) and 7.8% (active) | 61.6% (inactive) | 53.9% (inactive) and 35.9% (inactive) | 49.6% (inactive) and 39.6% (inactive) | 44.5% (inactive) and 53.6% (inactive) | 26.7% (inactive) and 12.1% (inactive) | 41.1% (inactive) and 34.6% (inactive) | 38.2% (inactive) and 51.7% (inactive) | 2.95% (active) | –
5 | C/C=C/C(=O)OCCCCCCCCCCCC | 105% (inactive) | 87.3% (inactive) | 114% (inactive) | 108% (inactive) | 96.5% (inactive) | 96.3% (inactive) | 84.2% (inactive) | 95% (inactive) | 105% (inactive) | 118% (inactive) | 93.3% (inactive) | 111% (inactive) | 93.2% (inactive) | 110% (inactive) | 106% (inactive) | 105% (inactive) | 109% (inactive) | 94.4% (inactive) | 98.7% (inactive) | –
6 | Cc1cnc(N)s1 | 97.5% (inactive) | 90.6% (inactive) | 99.6% (inactive) | 105% (inactive) | 91.3% (inactive) | 77.9% (inactive) | – | 106% (inactive) | 102% (inactive) | 106% (inactive) | 92.9% (inactive) | 98.1% (inactive) | 91.6% (inactive) | 105% (inactive) | 93.8% (inactive) | 98.3% (inactive) | 103% (inactive) | 84.4% (inactive) | – | –
7 | CCN(CC)C(=S)SCCO | 93.3% (inactive) | 99.3% (inactive) | 97.1% (inactive) | 104% (inactive) | 109% (inactive) | 95.5% (inactive) | 99.3% (inactive) | 104% (inactive) | 114% (inactive) | 107% (inactive) | 97% (inactive) | 99.7% (inactive) | 101% (inactive) | 106% (inactive) | 102% (inactive) | 106% (inactive) | 102% (inactive) | 96.3% (inactive) | 106% (inactive) | –
8 | COc1ccc2oc3c(ccc[n+]3C)c(=O)c2c1 | 105% (inactive) | 98.3% (inactive) | 105% (inactive) | 108% (inactive) | 94.7% (inactive) | 82.7% (inactive) | – | 105% (inactive) | 98.6% (inactive) | 113% (inactive) | 99% (inactive) | 102% (inactive) | 110% (inactive) | 108% (inactive) | 101% (inactive) | 99.5% (inactive) | 98.2% (inactive) | 87.3% (inactive) | 102% (inactive) | –
9 | CC1NC(C)c2ccc3ccccc3c2O1 (configuration not stated) | 102% (inactive) | 102% (inactive) | 106% (inactive) | 108% (inactive) | – | 88.6% (inactive) | 106% (inactive) | 104% (inactive) | 121% (inactive) | 104% (inactive) | 104% (inactive) | 119% (inactive) | 110% (inactive) | 120% (inactive) | 101% (inactive) | 116% (inactive) | 102% (inactive) | 99.4% (inactive) | 92.5% (inactive) | 108% (inactive)
10 | CCNCc1ccccc1 | 91.4% (inactive) | 100% (inactive) | 100% (inactive) | 109% (inactive) | 113% (inactive) | 102% (inactive) | 102% (inactive) | 103% (inactive) | 107% (inactive) | 104% (inactive) | 96.3% (inactive) | 101% (inactive) | 110% (inactive) | 118% (inactive) | 104% (inactive) | 105% (inactive) | 102% (inactive) | 102% (inactive) | 109% (inactive) | –
11 | COc1ccc(CCO)cc1 | 110% (inactive) | 92.8% (inactive) | 99% (inactive) | 108% (inactive) | 86.4% (inactive) | 88.6% (inactive) | 92.9% (inactive) | 99.3% (inactive) | 96.3% (inactive) | 110% (inactive) | 82.9% (inactive) | 92.1% (inactive) | 102% (inactive) | 105% (inactive) | 105% (inactive) | 103% (inactive) | 101% (inactive) | 96.4% (inactive) | 103% (inactive) | –
12 | OCc1cccc(F)c1 | 79.6% (inactive) | 104% (inactive) | 90.2% (inactive) | 41.8% (inactive) | – | – | 99.3% (inactive) | 103% (inactive) | 90.1% (inactive) | 3.58% (active) | 99.4% (inactive) | 106% (inactive) | 89.6% (inactive) | 67.8% (inactive) | 97.4% (inactive) | 72.3% (inactive) | 111% (inactive) | 101% (inactive) | – | 100% (inactive)
13 | O=C(O)/C=C/C=C/c1ccccc1 | 104% (inactive) and 99.9% (inactive) | 99.4% (inactive) and 100% (inactive) | 104% (inactive) and 107% (inactive) | 107% (inactive) and 112% (inactive) | – | 94.8% (inactive) and 106% (inactive) | 98.4% (inactive) and 97.8% (inactive) | 105% (inactive) and 109% (inactive) | 105% (inactive) and 113% (inactive) | 106% (inactive) and 109% (inactive) | 114% (inactive) and 110% (inactive) | 103% (inactive) and 114% (inactive) | 101% (inactive) and 106% (inactive) | 113% (inactive) and 120% (inactive) | 101% (inactive) | 105% (inactive) and 101% (inactive) | 96.7% (inactive) and 98.6% (inactive) | 102% (inactive) and 93.2% (inactive) | 101% (inactive) | 102% (inactive) and 105% (inactive)
